# LASV entry inh = blocks Lassa virus binding to or entry into cells | Lassa virus pseudotype entry inhibition, cell reporter | Potency, µM (series often up to 37.9 µM), for inactives: at the top dose activity change, negative = inhibition, hits mostly inhibitors | hit rate 1.2% among 300,000 | AID 540256; calls by dose curve; tested in HEK293 cells; further: potency means the concentration at half of the fitted maximal effect; on the % scale 0 is the no-effect control and ±100 the full control effect; nearly all actives have a fitted effect of over 50% in size
# Pf growth 96h = P. falciparum growth inhibition at 96 hour, primary screen for plastid delayed-death inhibitors | P. falciparum luciferase reporter growth, 96 h | Potency, µM (doses to about 28.7 µM), without a hit: at the highest dose activity change, negative = inhibition, hits mostly inhibitors | hit rate 6.9% among 320,000; further: potency means the concentration at half of the fitted maximal effect; on the % scale 0 is the no-effect control and ±100 the full control effect
#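 Parasite growth measured via integrated firefly luciferase reporter in P. falciparum. Infected erythrocytes at 2% hematocrit, 0.05% parasitemia final were treated 96 hours at 37 C under 5% CO2, and luminescence was read.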
# Pf growth 48h = P. falciparum growth inhibition at 48 hours (one generation); Potency, µM (top dose mostly 28.7 µM), for inactives: at the top dose activity change, negative = inhibition, hits mostly inhibitors; AID 504832; P. falciparum luciferase growth in erythrocytes, 48 h; hit rate 5.9% among 310,000; further: potency means the concentration at half of the fitted maximal effect; on the % scale 0 is the no-effect control and ±100 the full control effect
#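 Erythrocytes infected with P. falciparum carrying an integrated firefly luciferase reporter (2% hematocrit, 0.1% parasitemia final) were exposed to compounds in RPMI 1640 with 0.5% Albumax at 37 C, 5% CO2. Growth inhibition was scored as reduced luminescence.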
# Shiga toxin inh = Shiga toxin inhibition. inhibition, % at 38.7 µM. Vero cells, Shiga toxin protein synthesis inhibition reporter. hit rate 9.2% among 290,000. AID 2315; in the data active means inhibition mostly above about 28%, no sharp cut-off; inactive means mostly below about 43%; further: 0% is about no effect
# Cycloheximide cs = counter-screen for Shiga toxin inhibitors: cycloheximide protein synthesis inhibition; max response, %; hit rate 12% among 300,000; cell reporter, cycloheximide protein synthesis inhibition counterscreen; AID 2314; in the data active means max response mostly above about 13%, no sharp cut-off; inactive means mostly below about 14%; further: read at 38.3 µM for the half of the compounds with a filed dose; 0% is about no effect
# MARV entry inh = inhibitors of Marburg virus binding or cell entry; Marburg virus pseudotyped entry inhibition, cell reporter; Potency, µM (series often up to 37.8 µM), for the others: at the highest dose activity change, negative = inhibition, hits mostly inhibitors; hit rate 1.8% among 300,000; calls by dose curve; tested in HEK293 cells; further: potency means the concentration at half of the fitted maximal effect; on the % scale 0 is the no-effect control and ±100 the full control effect
# The depositor's hits bear a star; i = inactive; ? = inconclusive; . = not tested or not shown; [ ] = remark or other dose. A selection: hits, their analogues and other compounds. The true share with any hit is near 19%. Unless noted, the call rests on the fitted dose curve; in most records, active means well fitted inhibition curve with a large enough effect; inconclusive means small, poorly fitted or top-dose-only effect, or another doubt; inactive means no such curve, though single readings can be large or run the other way.
SMILES,LASV entry inh,Pf growth 96h,Pf growth 48h,Shiga toxin inh,Cycloheximide cs,MARV entry inh
COc1ccc(-c2nnc3ccc(SCC(=O)Nc4nc5ccc(C)cc5s4)nn23)cc1OC,19%,?,13µM*,14,0,-8%
COc1cccc(OCCn2cc(/C=N/NC(=O)c3ccncc3)c3ccccc32)c1,6%,31%,31%,0,10,?
Cn1c(/C(C#N)=C(\O)c2ccccc2Cl)nc2ccccc21,-15%[46.1 µM],.,.,.,.,?
C=Cn1ccnc1P(=S)(c1ccn(C)c1)c1nccn1C=C,26%,7.4µM*,-1%,17,-4,?
Cc1ccc(-c2nc3ccccc3s2)cc1NC(=S)NC(=O)c1cccc2ccccc12,-6%,?,158%,80*,35*,?
CC1CCCCN1C(=O)/C=C/c1ccccc1[N+](=O)[O-] (stereo not given),3%,0%,11%,29,20*,3%[46.1 µM]
CCOc1c2ccc(C(=O)NC3CCCc4ccccc43)cc2nn1C (stereo not given),.,0%,25%,-13,13,.
CSC(=NC#N)N1CCN(C(c2ccccc2)c2ccccc2)CC1,.,?,?,-3,8,.
CC(=O)c1ccc(N2CCN(C(=O)c3cc(-c4cccnc4)nc4ccc(Br)cc34)CC2)cc1,?,-13%,?,-4,-1,?
CCOC(=O)c1csc(N)c1-c1ccc([N+](=O)[O-])cc1,.,-17%,-22%,-17,-2,.
O=C(CNC(=O)c1ccc(Cl)cc1)c1ccc(Cl)cc1,14%[46.1 µM],31%,.,52*,16*,?
CC(CCc1ccc(O)cc1)NC1C2CC3CC(C2)CC1C3 (stereo not given),-14%,-86%,13µM*,-10,-1,?
COc1ccccc1NC(=O)Nc1nnc(-c2ccco2)s1,.,36%,-12%,17,0,0%
O=S(=O)(NCC1(N2CCOCC2)CCCCC1)c1ccccc1Cl,-2%,?,?,.,.,-4%
Fc1ccc(CNc2ccc(N3CCN(Cc4ccccc4)CC3)cc2)cc1,?,9.3µM*,-22%,12,6,?
CCc1nnc(NC(=O)c2ccc(Cl)nc2)s1,-16%[46.1 µM],61%,27%,75*,32*,11%[46.1 µM]
Cc1ccc(OCC(=O)c2cc(C)n(Cc3cccs3)c2C)c([N+](=O)[O-])n1,?,-5%,-4%,31,36*,?
O=S(=O)(c1cccc(F)c1)N1CCN(Cc2cc3c(cc2Br)OCCO3)CC1,.,?,9.3µM*,.,.,.
COc1ccc(CC(=O)NNC(=O)COc2ccc(Br)cc2C)cc1OC,9%,-25%,1%,14,-3,-23%
CCn1c(C)cc(/C=C2/SC(=S)NC2=O)c1C,16%,11%,53%,30,21,3%
CC(C)NC(=O)c1ccc2c3n(nc2c1)-c1ccc(Cl)cc1CO3,.,215%,154%,60*,21*,.
O=C(CSc1ncc(S(=O)(=O)c2ccccc2)c(=O)[nH]1)Nc1ccccc1Cl,11%,19%,2%,-22,-4,10%[46.1 µM]
O=C(COC(=O)C1CCCCC1C(=O)N1CCc2ccccc21)NCc1ccco1 (stereo not given),19%,-33%,12µM*,-12,2,10%
Cc1ccc(CN2C3CCCC2CC(NC(=O)c2ccc(C)cc2)C3)cc1 (stereo not given),?,-1%,?,-6,21,13µM*
COc1cccc(/C=C2\SC(=O)N(CC(=O)NC3C=CS(=O)(=O)C3)C2=O)c1 (stereo not given),.,12µM*,?,8,11,.
SMILES,LASV entry inh,Pf growth 96h,Pf growth 48h,Shiga toxin inh,Cycloheximide cs,MARV entry inh
O=[N+]([O-])c1cccc(C=NNc2ccccc2)c1,-3%,.,.,.,.,?
Fc1ccc(N2CCN(Cc3cc4c(cc3Br)OCO4)CC2)cc1,?,?,209%,-21,7,?
COc1cccc(-c2nnc(Nc3nc4c(F)cccc4s3)o2)c1,-28%,?,32%,82*,38,?
O=[N+]([O-])c1ccc(-c2nc(NCc3ccccc3)c3ccccc3n2)cc1,-14%,-7%,12%,-6,9,?
Cn1ccnc1SCC(=O)Nc1ccccc1,-8%,55%,28%,30,-3,?
C=CCn1c(C)cc(C(=O)COc2ncnc3sccc23)c1C,?,-26%,132%,120,40*,?
CCn1c(SCC(=O)c2[nH]c(C)c(C(C)=O)c2C)nnc1-c1ccccc1,-15%,?,-14%,-17,1,?
Cc1ccc2c(c1)N(S(=O)(=O)c1ccc3c(c1)NC(=O)CC(=O)N3)CCO2,-15%[46.1 µM],8.3µM*,7%,8,-1,.
COc1ccc(C(=O)O)cc1F,15%,-23%,10%,30,-2,19%
c1ccc(-c2cn3c(n2)SCC3)cc1,13%,44%,51%,50*,29*,16%
Cc1ccc(-n2[nH]c(C)c(/C=N/c3ccccn3)c2=O)cc1,9%,21%,-5%,-14,-1,1%
C=Cn1ccnc1P(=S)(c1nccn1C=C)c1nccn1C=C,13%,?,?,-11,-2,4%
CCCOc1ccc(C(=O)C(c2ccccc2)N2CCOCC2)cc1 (stereo not given),?,-13%,-11%,30,3,-13%
CCOC(=O)N1CCc2c(sc(N)c2C#N)C1,-9%[46.1 µM],7%,25%,3,1,?
COc1cccc(CC(=O)Nc2sc3c(c2C(N)=O)CCCC3)c1,6%[46.1 µM],4%,-10%,-4,-2,-13%[46.1 µM]
O=C(NCC(=O)N(Cc1cccs1)C(C(=O)NC1CCCCC1)c1ccncc1)c1ccco1 (stereo not given),-9%,5.9µM*,?,14,-3,8%
FC(F)(F)c1cccc(C2NCc3ccccc3-n3cccc32)c1 (stereo not given),11µM*,4.7µM*,-21%,3,-4,?
CCOC(=O)c1ccc(NC(=S)NCc2cccnc2)cc1,-16%[46.1 µM],-25%,-9%,16,13*,?
Cc1ccc(OCC(=O)NNC(=O)C2CCN(c3ncnc4sc(C)c(C)c34)CC2)cc1,24%,?,?,.,.,-2%[46.1 µM]
COc1ccc(N(CC(=O)NCc2ccc(C)cc2)S(=O)(=O)c2c(C)nn(C)c2C)cc1,?,?,-7%,-15,-9,-14%
O=C(N/N=C/c1cn(-c2ccccc2)nc1-c1cccs1)c1ccncc1,?,?,1%,50*,32*,?
CC(C)OP(=O)(c1ccc(N(C)C)cc1)C(Nc1ccccc1)c1ccccc1 (stereo not given),?,?,8.3µM*,-5,-2,?
CCC(C(=O)C(C)C(O)C(C)CCc1ccc(C)c(O)c1C(=O)O)C1OC(CC)(C2CC[C@@](O)(CC)C(C)O2)CC1C (stereo not given in full),.,0.38µM*,0.38µM*,.,.,.

# Source: PubChem BioAssay (National Center for Advancing Translational Sciences (NCATS))
